Data on 18 compounds can be found in PubChem BioAssay (EPA / NIEHS).

The nature of assay [1]: CCTE_Harrill_HTTr_Apoptosis_MCF7: CCTE's 6-hour Apoptosis Assessment for the High-Throughput Transcriptomics (HTTr) Platform, in MCF-7 cells cultured in DMEM + 10% fetal bovine serum, Harrill Lab (AID 2284011). Summed up: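 MCF-7 (DMEM + 10% FBS), 384-well; 8-pt dilution series, 6 h chemical exposure; caspase-3/7 activation via CellEvent Caspase 3/7 Green, HCI; bidirectional fit vs DMSO.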

Assay [2] in a line: CCTE_Shafer_MEA_acute_burst_number: CCTE's Neural Acute Assay for Single-Electrode Bursts, Shafer Lab (AID 2284013). The essentials:
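Burst totals were derived with adaptive spike detection (8x rms threshold) on filtered signals from rat cortical cultures; change relative to pre-treatment baseline after 40-min compound exposure (0.03-40 uM) was fitted in the negative direction against DMSO.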

A short description of assay [3]: CCTE_Shafer_MEA_acute_burst_duration_mean: CCTE's Neural Acute Assay for Mean Burst Duration, Shafer Lab (AID 2284014).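 Further: hits are decreases in mean burst duration relative to DMSO controls.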 The essentials: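 Acute exposure of mature rat cortical networks (DIV 13 or 15) grown on microelectrode arrays to 0.03-40 uM compound. Mean burst duration compared with the 40-min pre-dose baseline over a 40-min post-dose recording at 37 C.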
Assay [4] can be described thus: CCTE_Shafer_MEA_acute_interburst_interval_mean: CCTE's Neural Acute Assay for Mean Interburst Interval, Shafer Lab (AID 2284016).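 Further: percent change of mean interburst interval versus each well's own pre-dose baseline; curves fitted for decrease in interburst interval relative to DMSO.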 The essentials:
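Rat cortical cultures, DIV 13/15; 20 min equilibration, 40 min baseline, compound 0.03-40 uM, 40 min re-recording, 37 C. Spikes detected at 8x rms noise (300-5000 Hz band-pass). Endpoint: % change in interburst interval, fitted in loss direction vs DMSO.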

Assay [5] can be described thus: CCTE_Shafer_MEA_acute_burst_percentage_mean: CCTE's Neural Acute Assay for Percentage of Spikes in a Burst, Shafer Lab (AID 2284017).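 On AC50: curve fitted for loss of signal so potency reflects decreased burst percentage.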 The essentials:
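Rat cortical cultures, DIV 13/15, 37 C. Spikes detected at 8x rms noise (300-5000 Hz band-pass). Burst spikes/total spikes averaged across electrodes per well; % change post- vs pre-treatment (40 min each), loss-of-signal fit vs DMSO.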

The nature of assay [6]: CCTE_Shafer_MEA_acute_burst_percentage_std: CCTE's Neural Acute Assay for Standard Deviation of Burst Percentage, Shafer Lab (AID 2284018).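 Further: fitted in the negative direction so actives lower burst percentage SD.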 The essentials:
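Primary rat cortical neurons on 16-electrode MEA wells were recorded 40 min at baseline (DIV 13 or 15), then 40 min after compound (0.03-40 uM), at 37 C. Well value is SD across electrodes of spikes-in-bursts/total spikes; endpoint is percent change, DMSO-referenced.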

The nature of assay [7]: CCTE_Shafer_MEA_acute_per_network_burst_spike_number_mean: CCTE's Neural Acute Assay for Average Number of Spikes in a Network Burst, Shafer Lab (AID 2284019).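 On AC50: curve fitted for loss of signal so actives reduce spikes per network burst.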 Summed up: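 Acute exposure of rat primary cortical networks (DIV 13/15) on MEAs; adaptive spike detection at 8x rms noise, 37 C. Percent change in spikes per network burst after 40 min with compound (0.03-40 uM), negative direction vs DMSO.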

Assay [8] in a line: CCTE_Shafer_MEA_acute_per_network_burst_electrodes_number_mean: CCTE's Neural Acute Assay for Mean Number of Electrodes in a Network Burst, Shafer Lab (AID 2284021).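 Further: curves fitted for decreases only so hits reduce electrodes per burst.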 The essentials:
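Primary rat cortical networks, mwMEA, 37 C. 20 min stabilization, 40 min baseline, compound 0.03-40 uM, 40 min re-record. Wells need >=10 active electrodes; percent change per well, negative fitting direction.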

Assay [9] in a line: CCTE_Shafer_MEA_acute_network_burst_percentage: CCTE's Neural Acute Assay for Percentage of Network Bursts, Shafer Lab (AID 2284022).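 Further: curves fitted for loss so actives lower network burst percentage.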 Summed up:
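Readout is the fraction of spikes falling in network bursts, expressed as per-well percent change from a 40-min pre-exposure baseline. Primary rat cortical neurons on MEA were exposed to 0.03-40 uM compound on DIV 13 or 15 and recorded for 40 min at 37 C.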

Assay [10] concerns the target Estrogen receptor (Homo sapiens) (UniProt P03372). Briefly: CCTE_Deisenroth_AIME_96WELL_LUC_Active: CCTE's 96-well Estrogen Receptor Transactivation Assay with AIME metabolic competence (ERTA luciferase; metabolism positive), Deisenroth Lab (AID 2284023; active means hit-call score of the fitted dose curve at least 0.9, where 1 is the maximum). The essentials: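 Metabolism-positive mode: induced rat hepatic S9 in alginate microspheres conditions test solutions (0.002 - 200 uM, 10 points) for 2 hours. VM7Luc4E2 ER luciferase reporter cells then exposed 24 h; positive-direction fit against 17beta-estradiol, n=4 typical.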

Results filed as inconclusive are left out. Active and inactive are the calls of the source. How the source made its calls, unless noted: active means hit-call score of the fitted dose curve at least 0.9, where 1 is the maximum; inactive means score below 0.9.

Estrogen receptor (Homo sapiens), sequence (P03372 whole entry, looked up): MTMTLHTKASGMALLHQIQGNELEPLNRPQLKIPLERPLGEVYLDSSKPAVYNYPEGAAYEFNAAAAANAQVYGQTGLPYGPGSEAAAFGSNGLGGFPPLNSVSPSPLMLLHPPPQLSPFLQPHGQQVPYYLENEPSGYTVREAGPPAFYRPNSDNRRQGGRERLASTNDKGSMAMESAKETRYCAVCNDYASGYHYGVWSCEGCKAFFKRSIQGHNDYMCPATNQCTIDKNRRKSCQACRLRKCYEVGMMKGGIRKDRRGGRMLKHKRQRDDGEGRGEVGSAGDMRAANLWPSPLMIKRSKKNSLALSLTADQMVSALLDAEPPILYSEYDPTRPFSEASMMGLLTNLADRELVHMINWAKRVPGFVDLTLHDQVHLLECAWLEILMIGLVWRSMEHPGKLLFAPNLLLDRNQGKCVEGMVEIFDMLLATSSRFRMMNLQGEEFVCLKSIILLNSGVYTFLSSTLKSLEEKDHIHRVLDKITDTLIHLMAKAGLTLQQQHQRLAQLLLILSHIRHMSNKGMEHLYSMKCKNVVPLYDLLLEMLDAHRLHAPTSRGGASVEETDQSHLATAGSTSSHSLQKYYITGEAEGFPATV

Consider `N#CN=C1SCCN1Cc1ccc(Cl)nc1`, for which the outcome in assay [1], in assay [2], in assay [3], in [4], in [5] and in assay [6] was inactive. Moreover, the compound was called inactive in [7] and in assay [8]. Moreover, the half-maximal activity concentration (AC50) in assay [9] was 4.76 µM (active).

As for `CCCC(=NOCC)C1=C(O)CC(CC(C)SCC)CC1=O` (stereo unspecified), the outcome in [1], in [2], in assay [4], in assay [6], in assay [8] and in assay [9] was inactive. Moreover, the half-maximal activity concentration (AC50) in assay [3] is 31 µM (active); in [5], 27.7 µM (active); in assay [7] it was 20.1 µM (active).

Turning to `Cn1c(-c2ccccc2)cc(-c2ccccc2)[n+]1C`, the result in assay [1], in assay [3], in [6] and in [7] was inactive. In addition, the AC50 in assay [2] is 1.15 µM (active); in [5] it was 31.4 µM (active); in [8] it was 20 µM (active); in assay [9] it was 28 µM (active).

With `CCOc1cc(C(C)(C)C)ccc1C1COC(c2c(F)cccc2F)=N1` (stereo unspecified), the result in assay [1], in assay [3], in assay [4], in assay [6] and in [7] was inactive. Further, the AC50 in assay [2] is 3.12 µM (active); in assay [5], 20 µM (active); in assay [8], 4.3 µM (active); in [9], 20 µM (active).

Turning to `CC1(C)C(C=C(Cl)Cl)C1C(=O)OC(C#N)c1cccc(Oc2ccccc2)c1` (stereo unspecified), the result in assay [1], in assay [2], in assay [3], in assay [6], in assay [7] and in assay [10] was inactive. Further, the AC50 is 4.16 µM (active) in assay [4], 1.57 µM (active) in assay [5], 0.622 µM (active) in assay [8] and 1.94 µM (active) in [9].

For `CC(C)(C)C(=O)C(Oc1ccc(Cl)cc1)n1cncn1` (stereo unspecified), the outcome in assay [1] was inactive.

`COC(=O)N(C(=O)N1CO[C@@]2(C(=O)OC)Cc3cc(Cl)ccc3C2=N1)c1ccc(OC(F)(F)F)cc1`: the result in assay [1], in [2], in assay [3], in assay [6], in assay [7] and in [8] was inactive. Further, in assay [9], the compound was classed as inactive. Further, the half-maximal activity concentration (AC50) in assay [4] is 15 µM (active); in assay [5] it was 28.9 µM (active).

On to `Clc1nc(Cl)nc(Nc2ccccc2Cl)n1`, for which the result in [1], in assay [2], in assay [3], in assay [4], in assay [5] and in [6] was inactive. The compound was classed as inactive in [7], in assay [8] and in assay [9].

As to `CC(C)=CC1C(C(=O)OCc2coc(Cc3ccccc3)c2)C1(C)C` (stereo unspecified), the outcome in [1], in assay [2], in [3], in assay [7] and in assay [9] was inactive. Moreover, the AC50 is 31.2 µM (active) in assay [4], 15 µM (active) in assay [5], 20 µM (active) in [6] and 8.62 µM (active) in [8].

Regarding `Cc1nc(N(C)C)nc(OC(=O)N(C)C)c1C`, the outcome in assay [1], in assay [2], in [3], in assay [4], in [5] and in assay [6] was inactive. The compound was classed as inactive in [7], in assay [8] and in [9].

Take `Cc1c(COC(=O)[C@@H]2[C@H](/C=C(\Cl)C(F)(F)F)C2(C)C)cccc1-c1ccccc1`: the outcome in assay [1], in assay [2], in assay [4], in [6], in [7] and in [8] was inactive. Moreover, the AC50 in assay [3] was 1.47 µM (active); in [5] it was 0.756 µM (active); in assay [9], 0.225 µM (active).

On to `CC(C)N1C(=O)N(c2ccccc2)CSC1=NC(C)(C)C`, for which the result in assay [1], in assay [3], in [4] and in assay [6] was inactive. The half-maximal activity concentration (AC50) in [2] is 4.94 µM (active); in assay [5] it was 20 µM (active); in assay [7], 13.5 µM (active); in assay [8], 17.4 µM (active); in [9] it was 26.5 µM (active).

On to `CCCN(CC)CC1COC2(CCC(C(C)(C)C)CC2)O1` (stereo unspecified), for which the result in assay [1], in assay [2], in assay [3], in assay [4], in [5] and in [6] was inactive. The result in [7], in [8] and in assay [9] was inactive.

As for `CC1(C)CCC(=Cc2ccc(Cl)cc2)C1(O)Cn1cncn1` (stereo unspecified), the result in [1], in assay [2], in assay [3], in assay [4], in assay [5] and in [6] was inactive. Also, the outcome in [7], in assay [8] and in assay [9] was inactive.

As for `CCOP(=O)(OCC)Oc1nc(Cl)c(Cl)cc1Cl`, the result in [1], in assay [2], in [4] and in assay [9] was inactive. The AC50 was 0.00298 µM (active) in assay [3]; 34.9 µM (active) in [5]; 32.5 µM (active) in [6]; 0.00674 µM (active) in assay [7]; 0.0114 µM (active) in assay [8].

Regarding `CCOc1nc(F)cc2nc(S(=O)(=O)Nc3c(Cl)cccc3Cl)nn12`, the result in assay [1], in [2], in assay [3], in [4], in assay [5] and in assay [6] was inactive. Moreover, the outcome in assay [7], in [8] and in assay [9] was inactive.

Turning to `OC(c1ccc(Cl)cc1)(c1ccc(Cl)cc1)C(Cl)(Cl)Cl`, the result in [1], in [3], in assay [4], in [6] and in [7] was inactive. Besides, the AC50 in assay [2] was 2.08 µM (active); in [5] it was 4.81 µM (active); in [8], 20 µM (active); in assay [9], 20 µM (active).

Turning to `COc1ccc(-c2ccccc2)cc1NNC(=O)OC(C)C`, the outcome in assay [1] was inactive.
